In PubChem BioAssay AID1159580 (chemical genetic matrix, 2015):
“And” between values parts separate entries of the source, which are not always exact repeats. Equal values may be shown once. About 2,000 (36%) of roughly 5,500 compounds were called active. About 18% were inconclusive and are not listed. Rule as the data show it: active = normalized growth mostly below about 0.91 (no sharp cut-off); inconclusive = no clear call, values can overlap the other calls; inactive = mostly above about 0.92. The list shows a part of the results.

Experiment: chemical genetic growth profiling, strain panel (AID 1159580);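 also: tested at 20 µM; growth read once vehicle control cultures reached saturation at 30 °C; 1 = growth at the plate median or of vehicle wells; lower values mean less growth of the strain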
Details: growth OD

Measured: normalized growth

Cn1c(=O)c2[nH]c(C3CCCC3)nc2n(C)c1=O
inactive: S. cerevisiae deletion strains, locus YJR075W, strain HOC1, stronger effect = lower value 1.01 and 1.04 | S. cerevisiae deletion strains, locus YKL009W, strain mrt4, stronger effect = lower value 1 | S. cerevisiae deletion strains, locus YKL068W, stronger effect = lower value 1.02 | S. cerevisiae deletion strains, locus YKL085W, strain MDH1 (second series), stronger effect = lower value 1.05 | S. cerevisiae deletion strains, locus YKL085W, strain MDH1, stronger effect = lower value 1.05 | S. cerevisiae deletion strains, locus YKL160W, strain elf1, stronger effect = lower value 0.983 | S. cerevisiae deletion strains, locus YKL190W, strain CNB1, stronger effect = lower value 1.02 | S. cerevisiae deletion strains, locus YKR001C, strain vps1, stronger effect = lower value 1 | S. cerevisiae deletion strains, locus YKR026C, strain gcn3, stronger effect = lower value 1 | S. cerevisiae deletion strains, locus YKR091W, strain srl3, stronger effect = lower value 0.991 | S. cerevisiae deletion strains, locus YLL001W, strain dnm1, stronger effect = lower value 0.97 | S. cerevisiae deletion strains, locus YLL026W, stronger effect = lower value 0.989 | S. cerevisiae deletion strains, locus YLL041C, strain sdh2, stronger effect = lower value 0.988 | S. cerevisiae deletion strains, locus YLR027C, strain aat2, stronger effect = lower value 0.995 | S. cerevisiae deletion strains, locus YLR039C, strain RIC1, stronger effect = lower value 0.966 | S. cerevisiae deletion strains, locus YLR058C, strain SHM2, stronger effect = lower value 1.01 | S. cerevisiae deletion strains, locus YLR102C, strain apc9, stronger effect = lower value 0.999 | S. cerevisiae deletion strains, locus YLR113W, strain HOG1, stronger effect = lower value 1 | S. cerevisiae deletion strains, locus YLR221C, strain rsa3, stronger effect = lower value 0.988 | S. cerevisiae deletion strains, locus YLR258W, strain gsy2, stronger effect = lower value 0.972 | S. cerevisiae deletion strains, locus YLR262C, strain YPT6 (second series), stronger effect = lower value 0.997 | S. cerevisiae deletion strains, locus YLR262C, strain YPT6, stronger effect = lower value 1.04 | S. cerevisiae deletion strains, locus YLR268W, strain sec22, stronger effect = lower value 0.988 | S. cerevisiae deletion strains, locus YLR320W, strain mms22, stronger effect = lower value 0.989 | S. cerevisiae deletion strains, locus YLR330W, strain CHS5, stronger effect = lower value 1.01 | S. cerevisiae deletion strains, locus YLR342W, strain FKS1 (second series), stronger effect = lower value 1 | S. cerevisiae deletion strains, locus YLR342W, strain FKS1, stronger effect = lower value 0.986 | S. cerevisiae deletion strains, locus YLR357W, strain rsc2, stronger effect = lower value 0.954 | S. cerevisiae deletion strains, locus YLR370C, strain arc18, stronger effect = lower value 0.997 | S. cerevisiae deletion strains, locus YLR371W, strain rom2, stronger effect = lower value 0.997 | S. cerevisiae deletion strains, locus YLR384C, strain iki3, stronger effect = lower value 0.986 | S. cerevisiae deletion strains, locus YLR418C, strain cdc73, stronger effect = lower value 0.989 | S. cerevisiae deletion strains, locus YML016C, strain PPZ1, stronger effect = lower value 1.02 | S. cerevisiae deletion strains, locus YML032C, strain rad52, stronger effect = lower value 0.99 | S. cerevisiae deletion strains, locus YML120C, strain ndi1, stronger effect = lower value 0.992 | S. cerevisiae deletion strains, locus YML124C, strain tub3, stronger effect = lower value 0.998 | S. cerevisiae deletion strains, locus YMR058W, strain fet3, stronger effect = lower value 1 | S. cerevisiae deletion strains, locus YMR078C, strain ctf18, stronger effect = lower value 0.996 | S. cerevisiae deletion strains, locus YMR125W, strain sto1, stronger effect = lower value 0.979 | S. cerevisiae deletion strains, locus YMR129W, stronger effect = lower value 0.999 | S. cerevisiae deletion strains, locus YMR205C, strain PFK2, stronger effect = lower value 0.988 | S. cerevisiae deletion strains, locus YMR223W, strain ubp8, stronger effect = lower value 0.989 | S. cerevisiae deletion strains, locus YMR231W, strain pep5, stronger effect = lower value 0.988 | S. cerevisiae deletion strains, locus YMR263W, strain SAP30, stronger effect = lower value 1.02 and 0.995 | S. cerevisiae deletion strains, locus YMR307W, strain GAS1, stronger effect = lower value 1.05 and 1.01 | S. cerevisiae deletion strains, locus YNL067W, strain RPL9B, stronger effect = lower value 1.02 | S. cerevisiae deletion strains, locus YNL071W, strain lat1, stronger effect = lower value 0.997 | S. cerevisiae deletion strains, locus YNL128W, strain TEP1, stronger effect = lower value 1.01 and 0.993 | S. cerevisiae deletion strains, locus YNL153C, strain GIM3, stronger effect = lower value 1.01 and 0.975 | S. cerevisiae deletion strains, locus YNL175C, strain NOP13, stronger effect = lower value 0.977 | S. cerevisiae deletion strains, locus YNL183C, strain NPR1, stronger effect = lower value 0.942 | S. cerevisiae deletion strains, locus YNL197C, strain WHI3, stronger effect = lower value 0.935 | S. cerevisiae deletion strains, locus YNL209W, strain ssb2, stronger effect = lower value 0.996 | S. cerevisiae deletion strains, locus YNL224C, strain SQS1, stronger effect = lower value 0.989 | S. cerevisiae deletion strains, locus YNL233W, strain BNI4, stronger effect = lower value 1.01 | S. cerevisiae deletion strains, locus YNL248C, strain rpa49, stronger effect = lower value 0.968 | S. cerevisiae deletion strains, locus YNL250W, strain rad50, stronger effect = lower value 1 | S. cerevisiae deletion strains, locus YNL271C, strain bni1, stronger effect = lower value 0.989 | S. cerevisiae deletion strains, locus YNL298W, strain CLA4, stronger effect = lower value 0.998 | S. cerevisiae deletion strains, locus YNL307C, strain MCK1, stronger effect = lower value 0.996 | S. cerevisiae deletion strains, locus YNL322C, strain KRE1 (second series), stronger effect = lower value 0.985 | S. cerevisiae deletion strains, locus YNL322C, strain KRE1, stronger effect = lower value 1.01 | S. cerevisiae deletion strains, locus YNR049C, strain mso1, stronger effect = lower value 0.994 | S. cerevisiae deletion strains, locus YNR052C, strain pop2, stronger effect = lower value 1 | S. cerevisiae deletion strains, locus YOL006C, strain TOP1, stronger effect = lower value 1.05 | S. cerevisiae deletion strains, locus YOL012C, strain htz1 0.701 | S. cerevisiae deletion strains, locus YOL147C, strain pex11, stronger effect = lower value 0.986 | S. cerevisiae deletion strains, locus YOR001W, strain rrp6, stronger effect = lower value 0.989 | S. cerevisiae deletion strains, locus YOR061W, strain CKA2, stronger effect = lower value 1.01 | S. cerevisiae deletion strains, locus YOR069W, strain VPS5, stronger effect = lower value 1.01 | S. cerevisiae deletion strains, locus YOR070C, strain gyp1, stronger effect = lower value 0.998 | S. cerevisiae deletion strains, locus YOR080W, strain dia2, stronger effect = lower value 0.985 | S. cerevisiae deletion strains, locus YOR083W, strain WHI5 (second series), stronger effect = lower value 0.977 | S. cerevisiae deletion strains, locus YOR083W, strain WHI5, stronger effect = lower value 0.99 | S. cerevisiae deletion strains, locus YOR106W, strain vam3, stronger effect = lower value 0.991 | S. cerevisiae deletion strains, locus YOR136W, strain idh2, stronger effect = lower value 0.988 | S. cerevisiae deletion strains, locus YOR144C, strain elg1, stronger effect = lower value 0.998 | S. cerevisiae deletion strains, locus YOR184W, strain ser1, stronger effect = lower value 0.981 | S. cerevisiae deletion strains, locus YOR231W, strain MKK1, stronger effect = lower value 0.981 | S. cerevisiae deletion strains, locus YOR265W, strain rbl2, stronger effect = lower value 1 | S. cerevisiae deletion strains, locus YOR270C, strain vph1, stronger effect = lower value 1.02 | S. cerevisiae deletion strains, locus YOR290C, strain snf2, stronger effect = lower value 0.925 | S. cerevisiae deletion strains, locus YOR316C, strain cot1, stronger effect = lower value 0.999 | S. cerevisiae deletion strains, locus YPL051W, strain arl3, stronger effect = lower value 0.992 | S. cerevisiae deletion strains, locus YPL055C, strain LGE1, stronger effect = lower value 1.02 | S. cerevisiae deletion strains, locus YPL078C, strain atp4, stronger effect = lower value 0.997 | S. cerevisiae deletion strains, locus YPL106C, strain sse1, stronger effect = lower value 0.985 | S. cerevisiae deletion strains, locus YPL240C, strain hsp82, stronger effect = lower value 0.983 | S. cerevisiae deletion strains, locus YPL241C, strain CIN2, stronger effect = lower value 1.04 and 1.01 | S. cerevisiae deletion strains, locus YPL256C, strain CLN2, stronger effect = lower value 0.953 | S. cerevisiae deletion strains, locus YPR119W, strain clb2, stronger effect = lower value 0.997 | S. cerevisiae deletion strains, locus YPR141C, strain kar3, stronger effect = lower value 0.997 | S. cerevisiae deletion strains, locus YPR163C, strain tif3, stronger effect = lower value 0.998 | S. cerevisiae deletion strains, locus YPR167C, strain met16, stronger effect = lower value 0.997 | S. cerevisiae deletion strains, strain wtn01, stronger effect = lower value 1.01 | S. cerevisiae strains, strain wild type, stronger effect = lower value 1.01
